A549 tox: Nrf2 qHTS screen for inhibitors: counterscreen for cytotoxicity. 390,000 tested, 0.16% active. A549 ARE-Fluc cells, CellTiter-Fluor viability, 18-24 h. Potency, µM (top dose mostly 46 µM), most hits filed as inhibitors
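A549 ARE_Fluc cells in 5% FBS OPTI-MEM were exposed to compounds in concentration-response for 18-24 h at 37 deg C. Viability was read by CellTiter-Fluor fluorescence (Ex 405/Em 525) after 30 min, before the luciferase read.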
ATXN2 expr inh: Primary qHTS for Inhibitors of ATXN expression | 360,000 tested, 0.72% active | Potency, µM (titrated, usually from 57 µM), actives largely listed as inhibitors | AID 1745845, 2022 | HEK-293 ATXN2-luciferase reporter, luminescence, 24 h; also: nearly all actives have a fitted effect of over 55% in size
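qHTS (up to 57 uM final) was run with 24 h compound exposure of reporter cells at 37 °C. Each well was multiplexed: SteadyGlo luminescence measured ATXN2-luciferase expression after a fluorogenic Gly-Phe-AFC viability readout (25 uM final).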
S2 tox: Viability Counterscreen for Primary qHTS for Inhibitors of ATXN expression; S2 cells (HEK-293 line with an ATXN2-luciferase reporter) viability, CellTiter-Fluor protease fluorescence, 24 h; Potency, µM (highest dose often 56.7 µM), hits mostly cytotoxic; 400,000 tested, 0.49% active; AID 651635, 2014; also: nearly all actives have a fitted effect of over 40% in size
Nrf2 activator: qHTS of Nrf2 Activators; AREc32 ARE-luciferase reporter (MCF7-derived line), luminescence, 24 h; Potency, µM (series often up to 46.1 µM), hits mostly activators; 410,000 tested, 0.31% active; also: nearly all actives have a fitted effect of over 65% in size
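ARE-driven firefly luciferase activity in AREc32 cells measured after a 24 hr compound exposure at 37 deg C, using Steady-Glo reagent and a 30 min room-temperature hold.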
Nrf2 block: Nrf2 qHTS screen for inhibitors. A549 ARE-Fluc reporter, luciferase luminescence, 18-24 h. Potency, µM (series often up to 46 µM), usual class: inhibitors. 360,000 tested, 2.1% active; also: nearly all actives have a fitted effect of over 60% in size
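Reporter: ARE-Fluc in A549. Exposure: 18-24 h, 37 °C, 5% CO2, 5% FBS OPTI-MEM. Readouts: fluorescent cytotoxicity (CellTiter-Fluor), then luminescent Nrf2 signal after BugLite.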
Hits are given with their value; . = inactive; ? = inconclusive; / = no result shown; ! = repeats disagree; [ ] = remark or other dose. This is a sample that favours compounds with a hit; in the whole collection about 2.9% have one here. Calls follow the shape of the dose curve; as a rule, active = well fitted curve in the direction sought with a large enough effect; inconclusive = small, poorly fitted or top-dose-only effect, or another doubt; inactive = no such curve, though single readings can be large; an effect the other way counts as inactive or inconclusive.

SMILES	A549 tox	ATXN2 expr inh	S2 tox	Nrf2 activator	Nrf2 block
COC1C(O)C(C)OC(OC2C(Oc3cccc4c(O)c5c(=O)oc6ccc(C)c7c(=O)oc(c34)c5c67)OC(C)C(O)C2O)C1O (configuration not stated)	.	10µM	.	.	?
N#Cc1c(Br)n(C2OC(CO)C(O)C2O)c2ncnc(N)c12 (configuration not stated)	?	2.51µM	?	.	.
CO[C@H]1CCC(O[C@H]2C[C@H]([C@]3(C)CC[C@]4(C[C@H](O)[C@@H](C)[C@@H]([C@@H](C)C=C(C)C(=O)[C@H](C)C[C@H](C)C(=O)O)O4)O3)O[C@]3(O[C@@H]([C@H]4O[C@@](O)(CO)[C@H](C)C[C@H]4C)C[C@H]3C)[C@H]2C)O[C@H]1C (some centres not stated)	/	3.06µM	/	/	/
Nc1ccc(CC(N)c2csc(Nc3ncccn3)n2)cc1 (configuration not stated)	/	.	.	.[9.22 µM]	/
CN1C(=O)NC(=O)/C(=C\C=C\c2ccccc2[N+](=O)[O-])C1=O	.	32µM	28µM	.[9.22 µM]	?
COCCn1c(O)c(/C=N/NC(=O)CSC(=S)N2CCCC2)c(=O)[nH]c1=S	.	.	.	.	.
COc1cc(CN2CCN(c3cc(C)ccc3C)CC2)ccc1O	.	.	?	.	.
O=C(NCCN1CCC(n2c(=O)[nH]c3ccccc32)CC1)c1ccc2ccccc2c1	/	?	?	.	/
COCCCNC(=O)c1c(NC(=O)c2ccco2)n(Cc2ccccc2)c2nc3ccccc3nc12	.	.	.	15.8µM	.
O=C(Nc1ccc(F)cc1F)c1cccn(Cc2ccccc2)c1=O	.	.	.	.	?
C=CCO[C@@H](Cn1ccnc1)c1ccc(Cl)cc1Cl	/	/	.	/	/
CN1/C(=C\C=C2C(=O)NC(=O)NC2=O)C(C)(C)c2ccccc21	.	.	?	.	.
CCOC(C(=O)OCC(O)CN(CC)CC)(c1ccccc1)c1ccccc1 (configuration not stated)	.	.	.	.	.
Cc1cc(C)nc(-n2c(C)nc3cc(Cl)ccc3c2=O)c1	.	.	.	.	.
CCCC(=O)NC1=C(N2CC2)C(=O)C(NC(=O)CCC)=C(N2CC2)C1=O	?	.	.	.	?
CCOC(=O)[C@]12Cc3cc(Cl)ccc3[C@H]1N(C)C(=O)c1cc(OC)ccc12	/	?	?	.	/
ON1C2CCCCC2N(O)C1c1ccccc1F (configuration not stated)	.	.	.	.	.
CCC1=Nc2cc(C(=O)N3CCC4(CC3)OCCO4)ccc2Sc2ccc(C)cc21	.	/	?	.	.
C[C@]12CC[C@H](O)CC1=CCC1C2CC[C@@]2(C)C1C[C@@H]1CC(=O)O[C@@H]12 (some centres not stated)	.	.	.	.	18.4µM
NC(=O)c1c(Br)n(C2OC(CO)C(O)C2O)c2ncnc(N)c12 (configuration not stated)	?	21.2µM	?	.	?
CCOC(=O)[C@]12Cc3ccc(C)cc3[C@H]1N(C1CCCCC1)C(=O)c1cc(OC)ccc12	/	3.98µM	4.47µM	.	/
Cc1sc2ncnc(N3CCN(S(=O)(=O)c4ccc(Br)cc4)CC3)c2c1C	.	.	.	.	11.6µM
O=C(NCCN1CCC2(CC1)C(=O)NCN2c1cccc(F)c1)c1ccc2ccccc2c1	/	12.6µM	31.6µM	.	/
C/C(=C\c1ccc(N(C)C)cc1)[N+](=O)[O-]	?	32µM	/	?	23µM
C/C(CC(c1ccccc1)c1c(O)c2ccccc2oc1=O)=N\Nc1ccc([N+](=O)[O-])cc1[N+](=O)[O-] (configuration not stated)	?	.	?	.	23.1µM
SMILES	A549 tox	ATXN2 expr inh	S2 tox	Nrf2 activator	Nrf2 block
O=[N+]([O-])CCO	.	.	.	.	.
O=c1[nH]c2ccccc2n1C1CCN(C(c2ccccc2OC(F)(F)F)c2nnnn2Cc2ccccc2)CC1 (configuration not stated)	/	18µM	10µM	.	/
CC(C)(C)c1ccc(/C=C2\Oc3cc(OC(=O)N4CCOCC4)ccc3C2=O)cc1	?	.	?	.	?
C=C(C=O)C[C@@H]1C[C@H](O)C2OC3C[C@]4(C)OC5/C=C\CC6OC7C(CC=CCC6OC5CCCC4OC3CC2O1)OC1CC2OC3CC(=O)OC3C[C@@H](C)C[C@@]2(C)OC1C[C@@H]7C (some centres not stated)	.	1.58µM	1.78µM	.	.
S=C(SSC(=S)N1CCCCC1)N1CCCCC1	/	.	10µM!	/	/
CCOC(=O)[C@]12Cc3cc(C)ccc3[C@H]1N(CCC(=O)OC)C(=O)c1ccccc12	/	.	17.8µM	.	/
O=c1[nH]c2ccccc2n1C1CCN(C(CCc2ccccc2)c2nnnn2C2CCCCC2)CC1 (configuration not stated)	/	14µM	/	.	/
Cc1ccc(-n2c(O)c(C=NC3CCCC3)c(=O)[nH]c2=O)c(C)c1	.	.	?	.	.
COc1ccc(Cc2nccc3cc(OC)c(OC)cc23)cc1OC	.	?	.	.	15µM
CC(=O)O[C@H]1[C@H]2O[C@]23[C@@H]2CC[C@]4(O)C[C@@H](O)CC[C@]4(C)C2CC[C@]3(C)[C@H]1c1ccc(=O)oc1 (some centres not stated)	?	0.316µM	?	.	0.058µM
CC(C)c1ccc(NC(=O)Nc2nc(C(N)CCc3ccccc3)cs2)cc1 (configuration not stated)	/	28µM	28µM	.	/
C[N+](C)(C)CC1CCCC1=O (configuration not stated)	.	.	.	.	.
NC(Cc1ccc(F)cc1)c1csc(Nc2ncccn2)n1 (configuration not stated)	/	?	.	.[9.22 µM]	/
Cc1ccc(S(=O)(=O)c2nc(-c3ccccc3Cl)oc2N(C)C2CCN(C)CC2)cc1	?	.	?	.	.
C[C@]12CCC(=O)C=C1C=CC1C2CC[C@]2(C)C(=O)CCC12 (some centres not stated)	.	.	.	.	.
O=P1(Oc2ccccc2)OCCCS1 (configuration not stated)	.	.	.	.	.
CCCCCCCCn1sccc1=O	.	25.1µM	/	.	.
CC[C@@H](C(=O)[C@@H](C)[C@@H](O)[C@H](C)[C@@H]1O[C@@H]([C@@H](CC)C(=O)O)CC[C@@H]1C)[C@H]1O[C@]2(C=C[C@@H](O)[C@]3(CC[C@@](C)([C@H]4CC[C@](O)(CC)[C@H](C)O4)O3)O2)[C@H](C)C[C@@H]1C	4.6µM	4.5µM	5.6µM	.	1.5µM
